Test [1] has as its target T1, Ephrin type-B receptor 2 (Homo sapiens) (UniProt P29323).
T1 sequence (whole entry): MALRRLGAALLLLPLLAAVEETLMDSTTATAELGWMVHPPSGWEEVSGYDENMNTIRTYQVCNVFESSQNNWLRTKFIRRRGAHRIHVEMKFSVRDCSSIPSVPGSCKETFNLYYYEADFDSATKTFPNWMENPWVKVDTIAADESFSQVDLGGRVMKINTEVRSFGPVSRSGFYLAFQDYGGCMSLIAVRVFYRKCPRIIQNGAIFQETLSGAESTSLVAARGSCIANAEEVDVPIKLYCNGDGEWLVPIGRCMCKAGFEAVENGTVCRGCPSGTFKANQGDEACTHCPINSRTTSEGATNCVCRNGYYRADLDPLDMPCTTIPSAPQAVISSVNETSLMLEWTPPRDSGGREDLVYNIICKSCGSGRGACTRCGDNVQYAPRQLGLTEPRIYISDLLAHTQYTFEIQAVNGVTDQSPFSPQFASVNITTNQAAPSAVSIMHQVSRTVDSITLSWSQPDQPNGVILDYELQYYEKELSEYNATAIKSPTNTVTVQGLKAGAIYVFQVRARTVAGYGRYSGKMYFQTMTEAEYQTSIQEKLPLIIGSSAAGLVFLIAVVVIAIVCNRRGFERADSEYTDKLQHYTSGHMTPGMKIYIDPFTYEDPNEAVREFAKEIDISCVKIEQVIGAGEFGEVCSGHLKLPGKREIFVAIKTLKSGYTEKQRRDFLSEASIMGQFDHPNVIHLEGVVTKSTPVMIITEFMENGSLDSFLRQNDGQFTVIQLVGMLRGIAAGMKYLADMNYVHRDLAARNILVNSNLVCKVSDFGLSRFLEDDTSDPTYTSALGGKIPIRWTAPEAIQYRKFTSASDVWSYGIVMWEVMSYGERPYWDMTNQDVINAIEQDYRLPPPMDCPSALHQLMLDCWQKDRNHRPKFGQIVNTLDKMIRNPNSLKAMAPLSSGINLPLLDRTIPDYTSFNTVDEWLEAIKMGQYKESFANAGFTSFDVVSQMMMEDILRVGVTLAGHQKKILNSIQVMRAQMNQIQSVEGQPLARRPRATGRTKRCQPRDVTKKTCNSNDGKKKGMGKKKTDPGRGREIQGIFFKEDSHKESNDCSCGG
To be noted: at 1 µM.

In test [2] the target is T2, Ephrin type-B receptor 3 (Homo sapiens) (UniProt P54753).
T2 sequence (whole entry): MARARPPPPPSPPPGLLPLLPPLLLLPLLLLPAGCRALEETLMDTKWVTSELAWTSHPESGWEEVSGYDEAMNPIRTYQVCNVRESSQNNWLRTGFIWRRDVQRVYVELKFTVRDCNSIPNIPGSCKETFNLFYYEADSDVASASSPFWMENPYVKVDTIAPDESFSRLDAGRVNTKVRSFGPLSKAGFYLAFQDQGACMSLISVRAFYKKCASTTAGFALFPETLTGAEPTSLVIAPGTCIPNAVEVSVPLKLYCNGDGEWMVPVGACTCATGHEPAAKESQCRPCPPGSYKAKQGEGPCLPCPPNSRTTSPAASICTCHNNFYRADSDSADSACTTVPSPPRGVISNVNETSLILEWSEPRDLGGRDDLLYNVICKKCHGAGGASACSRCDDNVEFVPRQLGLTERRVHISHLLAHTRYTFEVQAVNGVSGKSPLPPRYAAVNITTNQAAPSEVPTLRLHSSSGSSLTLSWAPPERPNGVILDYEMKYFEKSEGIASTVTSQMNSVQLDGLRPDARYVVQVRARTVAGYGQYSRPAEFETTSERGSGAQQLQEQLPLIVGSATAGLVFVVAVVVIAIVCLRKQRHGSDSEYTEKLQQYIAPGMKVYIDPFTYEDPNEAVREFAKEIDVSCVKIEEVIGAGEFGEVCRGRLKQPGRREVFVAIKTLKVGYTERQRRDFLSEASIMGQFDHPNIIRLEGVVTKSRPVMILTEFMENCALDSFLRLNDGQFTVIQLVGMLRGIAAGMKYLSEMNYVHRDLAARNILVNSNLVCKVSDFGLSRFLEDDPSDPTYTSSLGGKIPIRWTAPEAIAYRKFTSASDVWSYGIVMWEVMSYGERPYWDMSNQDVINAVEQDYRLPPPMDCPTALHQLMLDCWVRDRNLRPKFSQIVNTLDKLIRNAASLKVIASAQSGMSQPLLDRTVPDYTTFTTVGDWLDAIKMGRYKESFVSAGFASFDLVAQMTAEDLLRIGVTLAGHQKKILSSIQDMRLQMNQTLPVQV
To be noted: at 0.1 µM.

In test [3] the target is T2, Ephrin type-B receptor 3 (Homo sapiens). To be noted: at 1 µM.
Test [4] has as its target T3, Ephrin type-B receptor 4 (Homo sapiens) (UniProt P54760).
T3 sequence (whole entry): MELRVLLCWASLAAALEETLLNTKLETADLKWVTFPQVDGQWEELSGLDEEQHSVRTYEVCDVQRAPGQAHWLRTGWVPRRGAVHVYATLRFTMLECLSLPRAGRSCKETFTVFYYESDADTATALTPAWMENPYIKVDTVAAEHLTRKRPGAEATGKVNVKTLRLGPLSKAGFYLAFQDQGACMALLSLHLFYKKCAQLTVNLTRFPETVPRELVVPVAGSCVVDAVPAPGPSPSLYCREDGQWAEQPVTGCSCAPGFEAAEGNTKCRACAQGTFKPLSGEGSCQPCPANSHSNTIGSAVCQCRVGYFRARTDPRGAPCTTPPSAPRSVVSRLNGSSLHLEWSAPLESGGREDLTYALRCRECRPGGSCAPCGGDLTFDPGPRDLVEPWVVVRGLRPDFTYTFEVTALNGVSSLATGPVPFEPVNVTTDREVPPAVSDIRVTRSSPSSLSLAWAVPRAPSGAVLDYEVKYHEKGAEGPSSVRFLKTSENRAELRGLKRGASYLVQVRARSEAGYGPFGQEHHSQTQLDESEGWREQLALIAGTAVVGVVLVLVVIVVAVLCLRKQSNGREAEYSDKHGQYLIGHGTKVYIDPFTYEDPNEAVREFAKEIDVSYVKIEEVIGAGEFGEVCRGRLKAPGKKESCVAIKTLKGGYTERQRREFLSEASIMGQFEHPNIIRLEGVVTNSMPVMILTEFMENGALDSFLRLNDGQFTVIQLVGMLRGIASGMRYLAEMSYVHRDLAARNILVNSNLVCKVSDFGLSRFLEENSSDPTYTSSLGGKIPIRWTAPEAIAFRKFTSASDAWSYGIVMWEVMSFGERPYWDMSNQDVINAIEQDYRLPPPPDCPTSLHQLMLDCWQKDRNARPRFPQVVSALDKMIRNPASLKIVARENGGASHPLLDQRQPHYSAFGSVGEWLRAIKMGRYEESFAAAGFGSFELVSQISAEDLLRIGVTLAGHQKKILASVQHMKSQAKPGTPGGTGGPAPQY
The following applies: at 0.1 µM.

The target in test [5] is T3, Ephrin type-B receptor 4 (Homo sapiens). To be noted: at 1 µM.
Test [6] deals with Receptor tyrosine-protein kinase erbB-2 (Homo sapiens) (UniProt P04626). To be noted: at 0.1 µM.
Test [7] has the same target. To be noted: at 1 µM.
The target in test [8] is Receptor tyrosine-protein kinase erbB-4 (Homo sapiens) (UniProt Q15303). The following applies: at 0.1 µM.
For test [9] the target is unchanged. To be noted: at 1 µM.
Test [10] has as its target Tyrosine-protein kinase Fer (Homo sapiens) (UniProt P16591). The following applies: at 0.1 µM.
The target is the same in test [11]. The following applies: at 1 µM.
The target in test [12] is Tyrosine-protein kinase Fes/Fps (Homo sapiens) (UniProt P07332). The following applies: at 0.1 µM.
Test [13] shares this target. The following applies: at 1 µM.
Test [14] has as its target Fibroblast growth factor receptor 1 (Homo sapiens) (UniProt P11362). The following applies: at 0.1 µM.
The target is the same in test [15]. To be noted: at 1 µM.
In test [16] the target is Fibroblast growth factor receptor 2 (Homo sapiens) (UniProt P21802). The following applies: at 0.1 µM.
Test [17] shares this target. The following applies: at 1 µM.
The target in test [18] is Fibroblast growth factor receptor 3 (Homo sapiens) (UniProt P22607). The following applies: at 0.1 µM.
For test [19] the target is unchanged. The following applies: at 1 µM.
The target of test [20] is Fibroblast growth factor receptor 4 (Homo sapiens) (UniProt P22455). To be noted: at 0.1 µM.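 Note: values are mean percent inhibition of FGFR4.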

The source of these data is ChEMBL document CHEMBL1961873, “Compounds: GSK PKIS; Assays: Nanosyn kinase panel” (2012).

In general, inhibition refers to the change of the read-out against control, counted positive when it falls.

Sequence of Receptor tyrosine-protein kinase erbB-4 (Homo sapiens) (Q15303 whole entry): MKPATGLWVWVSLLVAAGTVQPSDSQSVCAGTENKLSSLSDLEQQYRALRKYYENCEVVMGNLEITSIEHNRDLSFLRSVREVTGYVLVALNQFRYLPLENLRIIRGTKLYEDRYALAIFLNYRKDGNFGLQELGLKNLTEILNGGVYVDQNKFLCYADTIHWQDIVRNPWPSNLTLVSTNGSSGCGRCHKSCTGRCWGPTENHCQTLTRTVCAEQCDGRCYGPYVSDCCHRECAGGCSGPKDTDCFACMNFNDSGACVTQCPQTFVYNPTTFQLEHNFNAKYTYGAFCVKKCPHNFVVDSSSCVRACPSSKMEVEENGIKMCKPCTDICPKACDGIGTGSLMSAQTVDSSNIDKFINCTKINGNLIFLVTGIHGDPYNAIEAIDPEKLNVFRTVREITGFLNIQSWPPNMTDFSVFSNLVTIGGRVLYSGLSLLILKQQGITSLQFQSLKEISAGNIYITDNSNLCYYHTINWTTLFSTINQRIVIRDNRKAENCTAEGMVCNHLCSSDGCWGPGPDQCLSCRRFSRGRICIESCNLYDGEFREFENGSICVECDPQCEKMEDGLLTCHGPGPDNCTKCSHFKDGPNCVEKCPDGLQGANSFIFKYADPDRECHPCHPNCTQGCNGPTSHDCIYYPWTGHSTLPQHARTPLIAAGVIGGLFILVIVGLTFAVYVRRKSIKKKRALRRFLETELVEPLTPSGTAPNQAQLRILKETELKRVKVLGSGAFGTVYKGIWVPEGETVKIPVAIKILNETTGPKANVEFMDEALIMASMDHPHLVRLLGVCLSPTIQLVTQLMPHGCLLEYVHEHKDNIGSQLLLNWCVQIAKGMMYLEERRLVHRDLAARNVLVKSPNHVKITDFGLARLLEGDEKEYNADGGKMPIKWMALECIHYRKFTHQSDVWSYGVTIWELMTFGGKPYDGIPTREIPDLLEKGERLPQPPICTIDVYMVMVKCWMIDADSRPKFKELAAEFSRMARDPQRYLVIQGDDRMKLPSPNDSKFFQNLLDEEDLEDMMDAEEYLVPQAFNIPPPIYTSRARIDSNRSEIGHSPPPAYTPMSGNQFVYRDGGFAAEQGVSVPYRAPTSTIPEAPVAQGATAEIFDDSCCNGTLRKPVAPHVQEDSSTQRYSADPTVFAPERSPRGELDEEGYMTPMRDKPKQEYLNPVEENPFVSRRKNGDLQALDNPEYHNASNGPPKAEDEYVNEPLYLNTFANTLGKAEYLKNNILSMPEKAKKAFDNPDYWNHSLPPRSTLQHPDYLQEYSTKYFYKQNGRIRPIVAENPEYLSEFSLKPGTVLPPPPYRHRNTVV
Sequence of Tyrosine-protein kinase Fer (Homo sapiens) (P16591 whole entry, looked up): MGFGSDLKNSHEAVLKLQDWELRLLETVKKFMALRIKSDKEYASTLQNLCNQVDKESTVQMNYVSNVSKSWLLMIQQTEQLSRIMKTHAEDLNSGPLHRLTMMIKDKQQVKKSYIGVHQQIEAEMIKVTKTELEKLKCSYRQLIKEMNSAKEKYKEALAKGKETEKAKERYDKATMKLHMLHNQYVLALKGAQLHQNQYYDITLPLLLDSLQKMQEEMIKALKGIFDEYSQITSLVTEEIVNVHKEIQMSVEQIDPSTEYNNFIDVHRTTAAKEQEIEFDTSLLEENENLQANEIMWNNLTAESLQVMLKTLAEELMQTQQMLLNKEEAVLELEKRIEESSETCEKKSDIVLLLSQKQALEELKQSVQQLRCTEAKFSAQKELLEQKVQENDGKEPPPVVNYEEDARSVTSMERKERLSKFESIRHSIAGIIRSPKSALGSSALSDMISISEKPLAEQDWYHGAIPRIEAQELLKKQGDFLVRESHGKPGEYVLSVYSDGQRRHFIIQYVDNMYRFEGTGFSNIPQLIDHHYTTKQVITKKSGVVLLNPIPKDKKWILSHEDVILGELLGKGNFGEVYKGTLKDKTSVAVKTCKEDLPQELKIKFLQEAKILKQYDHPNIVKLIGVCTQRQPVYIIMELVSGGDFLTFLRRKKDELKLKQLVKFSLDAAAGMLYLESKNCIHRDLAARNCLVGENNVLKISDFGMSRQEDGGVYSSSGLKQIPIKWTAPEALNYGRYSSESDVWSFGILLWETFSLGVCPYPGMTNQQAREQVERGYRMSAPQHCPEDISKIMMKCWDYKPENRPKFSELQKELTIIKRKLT
Sequence of Fibroblast growth factor receptor 4 (Homo sapiens) (P22455 22-802 limits assumed): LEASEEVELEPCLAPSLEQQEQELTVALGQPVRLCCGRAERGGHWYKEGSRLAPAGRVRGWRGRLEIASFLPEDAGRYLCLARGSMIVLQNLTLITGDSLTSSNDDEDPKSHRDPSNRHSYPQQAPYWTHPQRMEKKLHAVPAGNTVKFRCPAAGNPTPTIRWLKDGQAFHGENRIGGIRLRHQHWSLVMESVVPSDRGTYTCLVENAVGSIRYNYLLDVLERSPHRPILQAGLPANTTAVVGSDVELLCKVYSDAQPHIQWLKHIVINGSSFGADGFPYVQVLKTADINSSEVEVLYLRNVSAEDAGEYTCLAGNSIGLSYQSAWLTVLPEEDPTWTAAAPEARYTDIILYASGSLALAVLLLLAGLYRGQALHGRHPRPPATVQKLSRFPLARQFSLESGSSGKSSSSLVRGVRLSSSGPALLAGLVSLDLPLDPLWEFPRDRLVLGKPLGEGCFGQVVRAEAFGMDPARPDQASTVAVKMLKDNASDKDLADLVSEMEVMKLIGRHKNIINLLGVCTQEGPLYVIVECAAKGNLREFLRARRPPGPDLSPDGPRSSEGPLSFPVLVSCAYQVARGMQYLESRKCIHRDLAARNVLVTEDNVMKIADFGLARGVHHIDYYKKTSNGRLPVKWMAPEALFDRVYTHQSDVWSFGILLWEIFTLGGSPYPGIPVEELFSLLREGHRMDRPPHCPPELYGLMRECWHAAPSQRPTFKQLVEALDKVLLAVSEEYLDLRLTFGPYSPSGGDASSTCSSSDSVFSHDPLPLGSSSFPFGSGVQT
Sequence of Fibroblast growth factor receptor 2 (Homo sapiens) (P21802 22-821 limits assumed): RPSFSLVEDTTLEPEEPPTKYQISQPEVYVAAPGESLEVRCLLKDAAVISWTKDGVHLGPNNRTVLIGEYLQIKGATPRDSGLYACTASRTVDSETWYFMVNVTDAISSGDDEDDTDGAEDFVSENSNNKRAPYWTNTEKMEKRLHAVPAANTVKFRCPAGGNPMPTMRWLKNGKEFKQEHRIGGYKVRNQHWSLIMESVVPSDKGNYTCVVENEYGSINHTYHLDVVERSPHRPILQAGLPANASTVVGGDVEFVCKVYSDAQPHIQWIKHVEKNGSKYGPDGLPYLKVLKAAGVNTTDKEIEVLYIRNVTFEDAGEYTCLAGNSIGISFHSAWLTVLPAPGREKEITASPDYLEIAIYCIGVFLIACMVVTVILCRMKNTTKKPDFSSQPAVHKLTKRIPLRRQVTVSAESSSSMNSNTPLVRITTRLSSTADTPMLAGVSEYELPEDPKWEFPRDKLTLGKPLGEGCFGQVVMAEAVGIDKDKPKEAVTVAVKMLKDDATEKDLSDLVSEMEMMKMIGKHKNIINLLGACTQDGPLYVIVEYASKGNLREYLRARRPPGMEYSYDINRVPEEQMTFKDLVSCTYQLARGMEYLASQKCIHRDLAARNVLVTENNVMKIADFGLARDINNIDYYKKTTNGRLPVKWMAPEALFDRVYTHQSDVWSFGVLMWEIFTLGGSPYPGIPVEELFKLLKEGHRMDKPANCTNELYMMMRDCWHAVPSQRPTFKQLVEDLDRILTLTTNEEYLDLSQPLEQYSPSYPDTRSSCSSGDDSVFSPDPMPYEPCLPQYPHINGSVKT
Sequence of Tyrosine-protein kinase Fes/Fps (Homo sapiens) (P07332 whole entry): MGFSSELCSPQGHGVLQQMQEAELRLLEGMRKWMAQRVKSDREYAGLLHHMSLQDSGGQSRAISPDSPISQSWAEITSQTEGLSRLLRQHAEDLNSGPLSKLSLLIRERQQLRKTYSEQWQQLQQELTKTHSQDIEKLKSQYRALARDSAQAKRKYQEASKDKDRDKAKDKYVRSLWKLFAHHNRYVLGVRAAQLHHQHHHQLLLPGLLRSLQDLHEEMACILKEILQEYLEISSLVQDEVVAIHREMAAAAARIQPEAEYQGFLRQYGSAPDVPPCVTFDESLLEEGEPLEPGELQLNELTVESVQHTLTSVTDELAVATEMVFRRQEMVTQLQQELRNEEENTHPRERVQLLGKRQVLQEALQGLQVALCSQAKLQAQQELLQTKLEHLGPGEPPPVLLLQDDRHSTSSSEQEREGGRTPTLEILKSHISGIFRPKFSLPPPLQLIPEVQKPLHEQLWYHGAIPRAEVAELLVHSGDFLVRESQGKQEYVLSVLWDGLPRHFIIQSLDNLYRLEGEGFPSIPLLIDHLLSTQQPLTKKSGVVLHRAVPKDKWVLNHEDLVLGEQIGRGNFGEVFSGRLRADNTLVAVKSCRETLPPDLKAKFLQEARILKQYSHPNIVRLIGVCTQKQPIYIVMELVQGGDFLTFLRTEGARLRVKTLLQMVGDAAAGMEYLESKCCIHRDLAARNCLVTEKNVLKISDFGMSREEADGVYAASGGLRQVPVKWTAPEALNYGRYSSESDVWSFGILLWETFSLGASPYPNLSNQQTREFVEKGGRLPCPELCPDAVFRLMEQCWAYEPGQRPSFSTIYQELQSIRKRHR

As to `[O-][S+]1CCN(Cc2ccc(-c3ccc4ncnc(Nc5ccc(OCc6ccccc6)c(F)c5)c4c3)o2)CC1`, the inhibition in test [1] is -0.23%; in [2], 3.15%; in [3], 1.61%; in test [4] it was 0.35%; in test [5], 2.22%; in test [6] it was 20.4%. The inhibition worked out at 75.1% in test [7]; 68.7% in test [8]; 88.7% in test [9]; 3.77% in test [10]; 6.08% in [11]; 1.91% in test [12]. Besides, the inhibition in [13] is 3.4%; in test [14] it was 2.71%; in test [15], -2.34%; in test [16], 1.34%; in test [17], 3.9%; in test [18], 3.41%. The figures for the inhibition in [19] and in [20] were 2.82% and 0.38%, respectively.
With `CC(C)=Cc1cccc2c1/C(=N/Nc1ccc(S(N)(=O)=O)cc1)C(=O)N2`, the inhibition in test [1] is 5.84%; in [2], 2.65%; in test [3], -0.21%; in [4] it was 1.72%; in test [5], 2.38%; in test [6], 0.59%. In addition, the inhibition in test [7] was determined as 4.72%; in test [8], 5.98%; in test [9] it was 4.74%; in test [10], 3.57%; in [11] it was 20.1%; in test [12] it was 0.31%. In addition, the inhibition is 2.29% in test [13]; -0.4% in test [14]; 14.7% in [15]; 3.88% in test [16]; 36.8% in [17]; 3.36% in [18]. The inhibition in [20] was found to be 4.09%.
Consider `COc1ccc(-c2coc3ncnc(N)c23)cc1`, for which the inhibition was 7.88% in test [1]; 6.18% in test [2]; 5.65% in test [3]; 2.3% in test [4]; 3.43% in [5]; 0.31% in test [6]. The inhibition in test [7] is -4.24%; in test [8], 9.06%; in [9] it was 15.5%; in test [10] it was 6.86%; in [11], 2.33%; in test [12] it was 4.28%. Further, the inhibition in test [13] is 5.04%; in [14], 3.15%; in [15] it was 9.2%; in test [16] it was 3.85%; in [17] it was 10.1%; in test [18], 6.98%. Moreover, the inhibition is 6.72% in test [19] and -5.79% in test [20].
For the compound `NS(=O)(=O)c1ccc(N/N=C2\C(=O)Nc3ccc(C(=O)NCCc4c[nH]cn4)cc32)cc1`, the inhibition worked out at 16.2% in test [1]; 3.04% in test [2]; 0.13% in test [3]; 4.11% in [4]; 6.29% in [5]; 1.36% in test [6]. Besides, the inhibition in [7] worked out at 1.09%; in test [8], 6.82%; in test [9], 7.51%; in test [12], 5.34%; in test [13], 8.37%; in test [14], 3.36%. Further, the inhibition was 12.1% in test [15]; 7.55% in test [16]; 11.5% in [17]; 6.41% in test [18]; 7.55% in test [19]; 4.66% in test [20].
With `COc1cc2ncn(-c3cc(OCc4ccccc4Cl)c(C(N)=O)s3)c2cc1OC`, the inhibition in test [1] was 7.08%; in [2] it was 2.15%; in test [3], 1.6%; in [4], 0.55%; in test [5], 3.38%; in test [6] it was -1%. Besides, the inhibition in test [7] was 2.47%; in test [8] it was -1.93%; in test [9], 9.17%; in test [10], 2.47%; in [11], 8.52%; in test [12] it was -0.24%. For the same compound, the inhibition in test [13] was 0.38%; in test [14], 3.46%; in test [15], 8.43%; in test [17], 13.2%; in [18], 4.37%; in test [19], 13.2%. Further, the inhibition in test [20] was -5.86%.
For `COc1cc2ncn(-c3cc(O[C@H](C)c4ccccc4Cl)c(C(N)=O)s3)c2cc1OC`, the inhibition in test [1] is 21.9%; in test [2], 3.78%; in test [3], 5.92%; in test [4], 4.27%; in test [5], 7.03%; in test [6], 2.23%. The inhibition in [7] came out at 7.82%; in [8] it was 7.95%; in test [9], 14%; in test [10], 4.62%; in [11], 16.7%; in test [12], 3.81%. In addition, the inhibition is 5.11% in [13]; 4.42% in test [14]; 29.4% in [15]; 12.3% in test [16]; 44.9% in [17]; 9.47% in test [18]. Besides, the inhibition in test [20] was determined as 3.73%.
Regarding `Cc1ccc(C(=O)NC2CCCCC2)cc1-c1ccc(C(=O)NCC2CC2)cc1`, the inhibition in test [1] is 7.74%; in [2] it was 5.37%; in test [3], 1.76%; in test [4], 1.61%; in test [5], 0.58%; in [6] it was -0.05%. In addition, the inhibition in test [7] is -2.24%; in test [8], 13.3%; in [9], 17.9%; in [10], 5.55%; in test [11], 4.17%; in test [12] it was 3.08%. Also, the inhibition in test [13] came to 2.29%; in [14] it was 3.66%; in test [15] it was 5.66%; in test [16], 2.75%; in test [17] it was 6.2%; in [18] it was 4.11%. The inhibition is 4.7% in [19] and -0.52% in [20].
